Experimental findings from PubChem BioAssay (EPA / NIEHS) are described below.

A structure can be active in one record and inactive in another. Active and inactive are the calls of the source. The calls were made as follows: active = hit-call score of the fitted dose curve at least 0.9, where 1 is the maximum; inactive = score below 0.9.

What is called AC50 is the concentration giving half of the maximal activity seen.

The nature of assay [1]: ATG_NFI_CIS: Attagene CIS-FACTORIAL HepG2 Assay for human Nuclear Factor I (NFI) (AID 2282989). The settings on record: HepG2 cis-regulatory reporter, NFI response element transcription; actives raise or lower the signal. A digest of the protocol: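 HepG2, transient MRTU, 24 h exposure; RNA→cDNA→PCR→FAM label→HpaI→CE fluorescence. Bidirectional fit, DMSO = baseline.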
Assay [2] addresses Myc proto-oncogene protein (Homo sapiens) (UniProt P01106). Kind of assay: ATG_Myc_CIS: Attagene CIS-FACTORIAL HepG2 Assay for human Myelocytomatosis (Myc) Proto-Oncogene Transcription Factor (AID 2282990). The settings on record: HepG2, Attagene cis-reporter transcription factor activity; actives raise or lower the signal. In a few lines: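 Read-out: fluorescent reporter mRNA fragments resolved by capillary electrophoresis after RT-PCR. Human HepG2 liver cells carried transfected cis-element reporter units and were dosed for 24 h. Gain or loss of signal fitted relative to DMSO baseline.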

A short description of assay [3]: ATG_NF_kB_CIS: Attagene CIS-FACTORIAL HepG2 Assay for human Nuclear Factor Kappa B (NF-kB) (AID 2282991). To be noted: HepG2 Attagene cis-factorial NF-kB reporter mRNA; actives raise or lower the signal. A digest of the protocol: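 Fluorescence of labelled RT-PCR products separated by capillary electrophoresis gives reporter mRNA levels from transfected HepG2 cells exposed 24 h; values are fitted in both directions relative to DMSO.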

Assay [4] in a line: ATG_NRF2_ARE_CIS: Attagene CIS-FACTORIAL HepG2 Assay for human Nuclear Factor Erythroid 2 Related Factor 2 (NFR2) response to Antioxidant Response Elements (ARE) (AID 2282992). To be noted: HepG2 Attagene ARE/NRF2 reporter, transcription factor activity; actives raise or lower the signal. A digest of the protocol: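 Endogenous transcription factor activity read out as reporter transcript levels (RT-PCR plus capillary electrophoresis, fluorescence) in transiently transfected HepG2 cells. Measured at 24 h after dosing; gain or loss of signal fitted versus DMSO.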

In assay [5] the target is Cellular tumor antigen p53 (Homo sapiens) (UniProt P04637). Put plainly: ATG_p53_CIS: Attagene CIS-FACTORIAL HepG2 Assay for human p53 Transcription Factor (AID 2282994). To be noted: HepG2 p53 cis-element reporter, Attagene mRNA; actives raise or lower the signal. A digest of the protocol:
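Endogenous p53 activity read in transiently transfected HepG2 from a cis-element-driven reporter transcript after 24 h exposure. RNA reverse-transcribed, PCR-amplified, fluorescently labelled and sized by capillary electrophoresis; gain or loss fitted against DMSO baseline.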

Assay [6] is described as follows: ATG_Oct_MLP_CIS: Attagene CIS-FACTORIAL HepG2 Assay for human Octamer-Binding Transcription Factor (Oct) (AID 2282993). To be noted: HepG2 Attagene cis-factorial Oct reporter, mRNA; actives raise or lower the signal. A digest of the protocol:
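Multiplexed cis-reporter assay in human liver HepG2 cells, 24 h incubation. Reporter RNA amplified and labelled, then resolved by capillary electrophoresis; DMSO serves as negative control and baseline.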

The nature of assay [7]: BSK_3C_TissueFactor: BioMAP Diversity Plus: 3C Assay for Tissue Factor Biomarker Activity (AID 2282997). The settings on record: BioMAP 3C HUVEC, tissue factor biomarker readout; actives raise or lower the signal. A digest of the protocol:
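Tissue factor on primary human umbilical vein endothelium was read by ELISA 24 h after dosing, gain or loss relative to DMSO. Cytotoxicity ran alongside via SRB (0.1%, TCA-fixed, 560 nm).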

The nature of assay [8]: BSK_3C_uPAR: BioMAP Diversity Plus: 3C Assay for Urokinase-type plasminogen activator receptor (uPAR) Biomarker Activity (AID 2282998). To be noted: BioMAP 3C HUVEC, uPAR biomarker ELISA; actives raise or lower the signal. A digest of the protocol: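 Dose primary human umbilical vein endothelial cells, incubate 24 h, measure cell-surface uPAR by ELISA, then fit the signal in both directions against the DMSO negative control.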

Assay [9] can be described thus: BSK_3C_VCAM1: BioMAP Diversity Plus: 3C Assay for Vascular cell adhesion molecule 1 (VCAM1) Biomarker Activity (AID 2282999). The settings on record: BioMAP 3C HUVEC, VCAM1 ELISA, cytokine-stimulated; actives raise or lower the signal. In a few lines: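 HUVEC primary cells, 24 h compound exposure; VCAM-1 by ELISA; gain/loss of signal fitted bidirectionally vs DMSO baseline.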
On the technique in general: An ELISA detects its analyte on a solid surface through an enzyme-linked reagent.

Assay [10] is described as follows: BSK_4H_Eotaxin3: BioMAP Diversity Plus: 4H Assay for Eotaxin 3 Biomarker Activity (AID 2283000).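 As to outcome: CCL26 protein level quantified by ELISA in parallel with SRB cytotoxicity check.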 The settings on record: primary human endothelial cells (HUVEC); actives raise or lower the signal. A digest of the protocol:
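Human umbilical vein endothelial cells (BSK_4H system) dosed with test chemical; Eotaxin-3 (CCL26) measured by ELISA 24 h after dosing. Bidirectional curve fitting relative to DMSO negative control as baseline.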

Chain of Myc proto-oncogene protein (Homo sapiens) (P01106 whole entry, looked up, the tested form may be a part): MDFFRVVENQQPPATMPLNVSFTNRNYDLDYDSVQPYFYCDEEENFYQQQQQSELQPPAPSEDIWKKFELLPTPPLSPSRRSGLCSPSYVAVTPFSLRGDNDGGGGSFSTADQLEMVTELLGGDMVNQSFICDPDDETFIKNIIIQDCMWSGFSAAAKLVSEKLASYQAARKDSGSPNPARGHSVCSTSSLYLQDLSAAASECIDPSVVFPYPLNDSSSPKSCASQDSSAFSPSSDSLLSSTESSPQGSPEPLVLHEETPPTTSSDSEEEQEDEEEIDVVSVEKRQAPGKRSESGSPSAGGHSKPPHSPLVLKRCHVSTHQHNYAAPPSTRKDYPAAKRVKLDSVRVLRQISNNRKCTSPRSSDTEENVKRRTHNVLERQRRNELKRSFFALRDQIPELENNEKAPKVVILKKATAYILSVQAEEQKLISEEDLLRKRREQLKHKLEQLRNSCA
Chain of Cellular tumor antigen p53 (Homo sapiens) (P04637 whole entry, looked up): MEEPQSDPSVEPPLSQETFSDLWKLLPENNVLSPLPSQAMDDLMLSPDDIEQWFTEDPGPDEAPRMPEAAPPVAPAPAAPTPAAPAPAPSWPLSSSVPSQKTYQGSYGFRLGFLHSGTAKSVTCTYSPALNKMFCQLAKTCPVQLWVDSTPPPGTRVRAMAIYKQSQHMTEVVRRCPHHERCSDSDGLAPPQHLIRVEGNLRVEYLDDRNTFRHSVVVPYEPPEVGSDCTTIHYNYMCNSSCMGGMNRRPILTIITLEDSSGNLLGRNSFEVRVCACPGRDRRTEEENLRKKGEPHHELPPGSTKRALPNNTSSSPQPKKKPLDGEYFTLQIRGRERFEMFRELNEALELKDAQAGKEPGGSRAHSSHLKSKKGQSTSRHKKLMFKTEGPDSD

Turning to `CC(CN1c2ccccc2Sc2ccccc21)N(C)C` (stereo unspecified), the result in [1], in assay [2], in assay [3] and in assay [4] was inactive. In addition, the AC50 in assay [5] is 30.5 µM (active).

With `CC(=O)c1c(C)cc(C(C)(C)C)cc1C`, the compound was classed as inactive in assay [1], in assay [2], in assay [3], in [4] and in assay [5].

As to `CC(C)(C)c1n[nH]c(=S)n(N)c1=O`, the result in assay [1], in assay [2], in [3], in assay [4] and in assay [5] was inactive.

Turning to `c1ccc2sc(SN(C3CCCCC3)C3CCCCC3)nc2c1`, the result in assay [1], in assay [3], in [4], in [6], in assay [7] and in [9] was inactive. The outcome in [10] was inactive. Moreover, the results for the half-maximal activity concentration (AC50) in assay [2] and in assay [8] were 8.17 µM (active) and 7.59 µM (active), respectively.

On to `C[C@H]1C[C@@H]2[C@H]([C@@H](O)C[C@@]3(C)[C@H]2CC[C@]3(O)C(=O)CO)[C@@]2(C)C=CC(=O)C=C12`, for which the result in assay [1], in assay [2], in assay [3], in assay [6], in [5] and in assay [7] was inactive. In addition, the result in assay [8], in assay [9] and in assay [10] was inactive.

For the compound `C#C[C@]1(O)CC[C@H]2[C@@H]3CCC4=Cc5oncc5C[C@]4(C)[C@H]3CC[C@@]21C`, the AC50 in assay [1] was 57.1 µM (active); in assay [6] it was 29 µM (active); in assay [8], 6.51 µM (active). Also, the outcome in assay [2], in assay [3], in assay [4], in assay [7], in [9] and in [10] was inactive.

As for `COc1cccc(OC)c1`, the outcome in [1], in [2], in assay [3], in assay [4] and in assay [5] was inactive.

`C=C(C)C(=O)NCCCN(C)C`: the outcome in assay [1], in [2], in assay [3], in [4] and in assay [5] was inactive.

Consider `CC1CCC(C(C)CS)CC1S` (stereo unspecified), for which the result in [1], in assay [3] and in assay [8] was inactive. Moreover, the half-maximal activity concentration (AC50) was 52.4 µM (active) in assay [2]; 26.1 µM (active) in assay [6]; 52.6 µM (active) in [5]; 36.7 µM (active) in assay [7]; 30 µM (active) in [9]; 30.3 µM (active) in assay [10].

Consider `Nc1cc([N+](=O)[O-])ccc1O`, for which the call in [1], in [2], in assay [3], in [6], in assay [5] and in [7] was inactive. Besides, the result in assay [8], in assay [9] and in assay [10] was inactive. Also, the values for the half-maximal activity concentration (AC50) in assay [4] and in [10] were 38.1 µM (active) and 14.9 µM (active), respectively.

Regarding `c1ccc(CCCc2ccccn2)cc1`, the compound was classed as inactive in assay [1], in [2], in assay [3] and in assay [6].

With `CCCCCCCCCCCCOCCO`, the AC50 is 56.6 µM (active) in assay [1], 50.2 µM (active) in assay [2] and 56.5 µM (active) in assay [6]. Further, the compound was classed as inactive in assay [3].

For `CC(C)(C)NC(N)=O`, the compound was classed as inactive in assay [1], in [2], in assay [3], in assay [6] and in assay [5].

Turning to `CCCC/C=C\CCCCCCCCCC=O`, the outcome in assay [1], in [2], in assay [3], in assay [4] and in [5] was inactive.

`C=CC(=O)OCC(O)COc1ccccc1` (stereo unspecified): the call in assay [1], in [2], in assay [6] and in [5] was inactive. The AC50 in [3] was 55.7 µM (active).

On to `O=S(=O)(O)c1cccc2c(S(=O)(=O)O)cccc12`, for which the result in assay [1], in assay [2], in assay [3], in [4] and in assay [5] was inactive.

Consider `Cc1ccc(C(C)C)cc1O`, for which the outcome in assay [1], in [2], in assay [3] and in assay [6] was inactive.

Turning to `CSc1nc(NC2CC2)nc(NC(C)(C)C)n1`, the call in [1], in [2], in [3], in assay [6] and in assay [5] was inactive.

On to `OCCOc1cccc(OCCO)c1`, for which the outcome in [1], in assay [2], in assay [3] and in [6] was inactive.

Turning to `O=C(O)C[C@H](O)C[C@H](O)/C=C/c1c(C2CC2)nc2ccccc2c1-c1ccc(F)cc1`, the call in assay [1], in assay [2], in [4], in assay [6], in assay [7] and in assay [9] was inactive. Besides, the AC50 in assay [3] is 2.68 µM (active); in assay [8], 0.289 µM (active); in [10], 0.198 µM (active).

With `CCC(=O)OCCC(C)CCC=C(C)C` (stereo unspecified), the compound was classed as inactive in [1], in assay [2], in assay [3], in assay [6] and in [5].

In the case of `CC(=O)Nc1ccc(C)cc1C`, the compound was classed as inactive in assay [1], in [2], in assay [3], in assay [6] and in assay [5].

Take `CCCCc1ccc(N)cc1`: the result in assay [1], in assay [2], in assay [3] and in assay [5] was inactive. The AC50 in [4] is 27.2 µM (active).

Take `C=C[Si](OCC)(OCC)OCC`: the compound was classed as inactive in assay [1], in [2], in [3], in assay [4], in assay [5] and in assay [7]. Besides, the result in assay [8], in [9] and in assay [10] was inactive.

Turning to `CCCc1ccccc1O`, the compound was called inactive in assay [1], in [2], in assay [3], in [6] and in assay [5].

Consider `CNC[C@H](O)c1cccc(O)c1`, for which the result in [1], in assay [2], in assay [3], in assay [6], in [7] and in assay [8] was inactive. Further, the result in [9] and in assay [10] was inactive.

`N#Cc1ccc(CC(=NNC(=O)Nc2ccc(OC(F)(F)F)cc2)c2cccc(C(F)(F)F)c2)cc1`: the compound was called inactive in assay [1], in assay [2], in [3], in assay [4], in [6] and in assay [7]. Further, the result in [8], in assay [9] and in assay [10] was inactive.

As for `CCC(C)(O)CCC=C(C)C` (stereo unspecified), the outcome in [1], in assay [2], in assay [3], in assay [4] and in [5] was inactive.

Regarding `C=CCOc1nc(OCC=C)nc(OCC=C)n1`, the compound was classed as inactive in assay [1], in assay [2], in assay [3], in assay [4] and in assay [5].

Regarding `Nc1cc([N+](=O)[O-])ccc1Cl`, the outcome in assay [1], in assay [2], in assay [3], in assay [5], in [7] and in [8] was inactive. In addition, the outcome in [9] and in assay [10] was inactive.

Consider `COc1cc2ncnc(Nc3cccc(Cl)c3)c2cc1OC`, for which the call in assay [1] and in assay [2] was inactive. In addition, the figures for the AC50 in assay [3], in assay [6] and in [5] were 40.8 µM (active), 25 µM (active) and 1.57 µM (active), respectively.
